Screens from PubChem.
HPGD block: HPGD (human) dehydrogenase inhibition | P15428 | Potency, µM, most hits filed as inhibitors | hit rate 4.3% among 150,000 | purified HPGD, NADH fluorescence kinetic, PGE2 substrate
Target sequence (P15428 whole entry, looked up): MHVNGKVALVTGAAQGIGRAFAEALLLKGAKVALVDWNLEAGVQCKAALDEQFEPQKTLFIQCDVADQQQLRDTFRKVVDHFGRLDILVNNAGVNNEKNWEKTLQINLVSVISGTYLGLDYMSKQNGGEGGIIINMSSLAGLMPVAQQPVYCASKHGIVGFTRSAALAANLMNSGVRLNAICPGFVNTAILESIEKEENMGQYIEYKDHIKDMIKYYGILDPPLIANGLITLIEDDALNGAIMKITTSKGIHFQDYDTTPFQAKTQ
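NADH formation kinetics: reaction with 30 uM PGE2 and 1 mM NAD+ (final), 20 nM enzyme, Tris-HCl pH 8 with Tween 20, after 15 min compound preincubation at room temperature. Fluorescence change, last versus first of five reads.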
IMPase Li inh: cell-permeable IMPase inhibitors with lithium potentiation; Potency, µM (titrated, usually from 59.4 µM), usual class: inhibitors; CHO-M1 cells, IP1 TR-FRET (IP-One), carbachol + lithium; hit rate 0.35% among 210,000; active means well fitted curve in the direction sought with a large enough effect; inconclusive means small, poorly fitted or top-dose-only effect, or another doubt; inactive means no such curve, though single readings can be large; an effect the other way counts as inactive or inconclusive;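 further: IP1 builds up when IMPase is blocked and the TR-FRET signal falls; nearly all actives have a fitted effect of over 50% in size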
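CHO-M1, 2000 cells/well, 16–30 h culture; cpd + low Li+, 30 min 37C; lysis with d2-IP1/Eu-anti-IP1 Ab, 10 min RT; TR-FRET 665/620 ratio and 620 channel; AC50 via Hill.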
Lamin A splicing: modulators of lamin A splicing; HeLa LMNA splicing GFP/RFP minigene ratio, 48 h; Potency, µM (top dose mostly 46.1 µM), usual class: inhibitors; hit rate 0.01% among 200,000; AID 1487; active means well fitted inhibition curve with a large enough effect in the signal ratio, with a control signal flat, not every such curve was filed as active; inconclusive means small, poorly fitted or top-dose-only effect, or effect the other way, or a change in a side signal; the % refers to the signal ratio
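S3 HeLa stable clones carrying a lamin A-EGFP splicing minigene plus DsRed2 were seeded at 600 cells/well in Opti-MEM with 2% FBS, pin-dosed and incubated 48 h at 37°C. Acumen cytometry (488 nm) gave the GFP/RFP total-intensity ratio.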
ALDH1A1 block: ALDH1A1 (human) enzyme inhibition; P00352; Purified ALDH1A1, NADH fluorescence, propionaldehyde substrate; Potency, µM (series often up to 75.3 µM), actives largely listed as inhibitors; hit rate 7.3% among 220,000
Target sequence (P00352 whole entry, looked up): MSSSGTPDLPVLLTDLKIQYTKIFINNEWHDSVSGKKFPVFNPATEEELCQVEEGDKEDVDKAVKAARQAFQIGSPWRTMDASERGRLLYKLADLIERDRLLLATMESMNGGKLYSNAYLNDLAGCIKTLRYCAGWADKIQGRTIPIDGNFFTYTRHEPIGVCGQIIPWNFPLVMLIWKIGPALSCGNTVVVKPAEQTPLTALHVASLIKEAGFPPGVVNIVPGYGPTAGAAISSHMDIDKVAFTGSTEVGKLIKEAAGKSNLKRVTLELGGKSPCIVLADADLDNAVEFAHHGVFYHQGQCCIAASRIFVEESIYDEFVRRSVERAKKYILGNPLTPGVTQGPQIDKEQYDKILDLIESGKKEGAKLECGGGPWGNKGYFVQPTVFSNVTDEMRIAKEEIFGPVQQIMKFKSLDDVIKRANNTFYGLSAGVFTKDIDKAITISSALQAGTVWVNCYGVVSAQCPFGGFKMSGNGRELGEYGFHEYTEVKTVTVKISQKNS
Luc counter: counter-screen: inhibitors of Kinase-Glo firefly luciferase. Kinase-Glo luciferase, ATP luminescence, 8 min. Potency, µM (highest dose often 38.3 µM), hits mostly inhibitors. hit rate 0.28% among 200,000. Q27757. AID 1379; active means well fitted curve in the direction sought with a large enough effect; inconclusive means small, poorly fitted or top-dose-only effect, or another doubt; inactive means no such curve, though single readings can be large; an effect the other way counts as inactive or inconclusive; further: nearly all actives have a fitted effect of over 60% in size
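Inhibition of Kinase-Glo luciferase light generation was assessed at 10 uM ATP in pH 7.2 imidazole buffer, with luminescence measured after eight minutes at ambient temperature.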
Large screens that a line does not name were inactive. Compounds with a hit are over-represented: about 9% of the library has one in this group of screens. Unless noted, the call rests on the fitted dose curve; in most records, active means well fitted inhibition curve with a large enough effect (not every such curve was filed as active); inconclusive means small, poorly fitted or top-dose-only effect, or another doubt; inactive means no such curve, though single readings can be large or run the other way.

CN1CCN(c2ccnc(-c3ccccc3C(F)(F)F)n2)CC1	ALDH1A1 block inconclusive
Clc1cccc2sc(N3CCCCC3)nc12	HPGD block inconclusive
COc1ccc(-n2c(C)c(C(C)=O)c(C(C)=O)c2C)cc1	none
COc1ccc(NC(=S)N(CCCN2CCCC2)Cc2cccn2Cc2ccc(Cl)cc2)cc1Cl	Lamin A splicing inconclusive, ALDH1A1 block inconclusive (no result: HPGD block)
Fc1ccc(-n2c(-c3ccc4ccccc4n3)n[nH]c2=S)cc1Cl	IMPase Li inh 2.8µM (no result: HPGD block, Lamin A splicing)
O=C(Nc1ccc(Nc2ccccc2)cc1)C(Cl)Cl	HPGD block 22µM, ALDH1A1 block 13µM
COCCCn1c(SCC(=O)Nc2ccc3c(c2)OCCO3)nnc1-c1ccoc1C	ALDH1A1 block inconclusive
COc1ccc(OC)c(NC(=O)CC2SC(=N)N(c3ccccc3)C2=O)c1 (stereo not given)	none (no result: HPGD block, Lamin A splicing)
O=Cc1ccnc(-c2ccc(OC(=O)c3ccco3)cc2)n1	Lamin A splicing inconclusive, ALDH1A1 block inconclusive (no result: HPGD block)
Cc1cc(C(F)(F)F)n(-c2nc(C(=O)N/N=C/c3ccc(F)cc3)cs2)n1	HPGD block 28µM, Lamin A splicing inconclusive, ALDH1A1 block inconclusive
CC(=O)N1[C@H](Cc2ccccc2)C=C[C@]1(C)C(=O)O	ALDH1A1 block 28µM (no result: Lamin A splicing)
CC(c1ccncn1)N(C)Cc1nc(-c2ccc(C(F)(F)F)cc2)no1 (stereo not given)	none (no result: HPGD block, Lamin A splicing)
CN(Cc1cn(-c2ccccc2)nc1-c1ccc(Cl)cc1)C(=O)CCC(=O)O	Lamin A splicing inconclusive
O=[N+]([O-])c1ccccc1CNC1CCCc2ccccc21 (stereo not given)	ALDH1A1 block inconclusive (no result: HPGD block)
COc1ccc(-n2nnnc2SCc2nc3ccccc3s2)cc1	HPGD block inconclusive, ALDH1A1 block inconclusive
O=C(Nc1ccc(-c2cn3ccsc3n2)cc1)C1CCCC1	HPGD block 14µM, Luc counter 11µM
CCOC(=O)c1ccc(NC2=CC(=O)CC(c3ccco3)C2)cc1 (stereo not given)	ALDH1A1 block inconclusive (no result: HPGD block)
CC(=O)[C@@H]1[C@@H]2C(=O)N(c3ccc(F)c(Cl)c3)C(=O)[C@@H]2C2c3ccccc3C=CN21 (stereo not given in full)	HPGD block 22µM, ALDH1A1 block 25µM
O=C1C=C(Nc2ccc(O)cc2)CC(c2ccco2)C1 (stereo not given)	HPGD block 22µM, Lamin A splicing inconclusive, ALDH1A1 block inconclusive
COc1cccc(-c2nc(Oc3cccc(C)c3C)c3ccccc3n2)c1O	none
O=C(Nc1cccc(F)c1)N1CCCC2(CCN(C(=O)c3csnn3)CC2)C1	none (no result: Lamin A splicing)
CCOc1ccc(CN(C(=O)c2ccco2)C2CCS(=O)(=O)C2)cc1 (stereo not given)	IMPase Li inh inconclusive
CC1(C)C(=O)CC[C@@]2(C)C1CC(O)[C@@]1(C)C3=CC(=O)OC(c4ccoc4)[C@]3(C)CCC21 (stereo not given in full)	none (no result: Lamin A splicing)
CCn1c(=O)c([N+](=O)[O-])c(NCCN(C)C)c2ccccc21	ALDH1A1 block 11µM (no result: HPGD block, Lamin A splicing)
CS(=O)(=O)N1CCC2(CC1)CN(c1ccccn1)C2	HPGD block inconclusive, ALDH1A1 block inconclusive (no result: Lamin A splicing)
NC(=O)c1c(NC(=O)c2cccs2)sc2c1CCCCCC2	HPGD block inconclusive, Lamin A splicing inconclusive, ALDH1A1 block inconclusive
CC(C)(C)c1[nH]nc2c1C(C1C=CCCC1)C(C#N)=C(N)O2 (stereo not given)	ALDH1A1 block inconclusive
COC(=O)N/N=C/c1sc(N2CCCCC2)nc1-c1cccs1	ALDH1A1 block 25.1µM (no result: HPGD block, Lamin A splicing)
Cc1ccc(S(=O)(=O)Nc2c3ccccc3nc(=O)n2-c2ccccc2)cc1	ALDH1A1 block inconclusive
O=C(NCCC1=CCCCC1)c1ccc2c(c1)N(Cc1cccc(Cl)c1)C(=O)c1ccccc1S2(=O)=O	none (no result: HPGD block, IMPase Li inh, ALDH1A1 block, Luc counter)
O=C(CCCOc1ccc(Cl)cc1Cl)NCc1ccncc1	ALDH1A1 block 20µM (no result: HPGD block)
COc1ccc(C)cc1-n1nnnc1SCC1CCCO1 (stereo not given)	ALDH1A1 block 13µM
COc1cccc(C(c2c(C)[nH]n(-c3ccccc3)c2=O)c2c(C)[nH]n(-c3ccccc3)c2=O)c1OC	HPGD block 22µM, ALDH1A1 block 3.5µM
CC(=O)Oc1ccc(N2C(=O)C3C(C2=O)C2(C)C=CC3(C)O2)cc1 (stereo not given)	HPGD block 13µM, Lamin A splicing inconclusive, ALDH1A1 block 0.63µM
O=C(NCc1n[nH]c(=S)n1Cc1ccccc1)c1ccc(Cl)cc1Cl	ALDH1A1 block 22µM (no result: HPGD block, Lamin A splicing)
CN(C)c1ncc2nc(-c3ccc(Cl)cc3)c(=O)n(Cc3cccs3)c2n1	Lamin A splicing inconclusive, ALDH1A1 block inconclusive (no result: HPGD block, Luc counter)
CCn1c(=N)n(CC(=O)C23CC4CC(CC(C4)C2)C3)c2ccccc21	HPGD block inconclusive, Lamin A splicing inconclusive, ALDH1A1 block 22.4µM
COc1cccc(-n2nnnc2SCC(=O)NCCc2ccccc2)c1	ALDH1A1 block inconclusive
O=C(Oc1ccccc1/C=C\C(=O)c1cc2ccccc2o1)c1ccccc1	ALDH1A1 block 11.2µM
CCC(C(=O)Nc1cc(Cl)ccc1OC)c1ccccc1 (stereo not given)	Lamin A splicing inconclusive, ALDH1A1 block 22µM
O=C(c1ccc(Cl)cc1)N1CCCOC1	HPGD block 8.9µM
CCOC(=O)CNC(=O)CSc1nnc(-c2ccc(OC)cc2)n1CC	none
Cc1nn(-c2ccccc2)c(C)c1/C=N/n1c(-c2ccc(Cl)cc2)n[nH]c1=S	HPGD block inconclusive, ALDH1A1 block inconclusive
NC(=S)NNC(=S)Nc1ccccc1	Lamin A splicing inconclusive, ALDH1A1 block 22.4µM (no result: HPGD block)
c1ccc(CCc2nn3c(Cn4cnc5ccccc54)nnc3s2)cc1	HPGD block 16µM, ALDH1A1 block 3.5µM
O=C=Nc1ccc(Cc2ccc(N=C=O)cc2)cc1	none (no result: Lamin A splicing, Luc counter)
Cc1ccc(-n2cc(C(=O)c3cc(Cl)ccc3O)cc(C#N)c2=O)cc1	Lamin A splicing inconclusive
CCCc1cc(=O)oc2cc(C)c(CN3CCCC3)c(O)c12	ALDH1A1 block 35µM
Nc1cc(C(=O)c2ccccc2)ccc1[N+](=O)[O-]	none (no result: HPGD block)
CCNc1nc(N)nc(Oc2ccc(OCCOc3ccccc3)nn2)n1	HPGD block 25µM
CCc1cccc2c(C=C(C#N)C#N)cn(CC(=O)N3CCCCCC3)c12	IMPase Li inh inconclusive
O=C(CN1CCN(c2ccccn2)CC1)NC1CCCC1	ALDH1A1 block 25.1µM
COC(=O)CC1c2ccccc2C(Cc2ccc(OC)cc2)C(C)N1C(=O)OC (stereo not given)	none
O=c1nc2ccccc2c(NS(=O)(=O)c2ccccc2)n1-c1ccccc1	ALDH1A1 block 0.89µM
COC(=O)CSc1nnc(CNC(=O)c2cc(OC)cc(OC)c2)n1-c1ccc(F)cc1	Lamin A splicing inconclusive (no result: HPGD block)
CCOC(=O)C1=C(CC)Nc2ccccc2N=C1NC(=O)c1ccc(S(=O)(=O)N2CCOCC2)cc1	ALDH1A1 block 14µM (no result: HPGD block, Lamin A splicing)
COc1ccc(OC)c(Nc2ccc(Nc3cc(OC)ccc3OC)nn2)c1	Lamin A splicing inconclusive
CCCC(C)NNC(=O)c1cc2ccccc2[nH]1 (stereo not given)	HPGD block 13µM
